The source of these data is PubChem BioAssay (NCI).

What all share (assay): NCI-60 one-dose screen, 48 h (100 = growth as untreated, 0 = no growth, -100 = all killed)
One test concerns SK-MEL-2 melanoma. Particulars: 10 µM unless noted.
A further test has as its system EKVX NSCLC. Particulars: 10 µM unless noted.
A further test has as its system SN12C renal. Particulars: 10 µM unless noted.
The subject of a further test is UO-31 renal. Particulars: 10 µM unless noted.
In another test the test system is TK-10 renal. Particulars: 10 µM unless noted.
The next test relates to ACHN renal. Particulars: 10 µM unless noted.
Another test relates to A498 renal. Particulars: 10 µM.
A further test relates to HL-60(TB) leukemia. Particulars: 10 µM unless noted.
The subject of another test is CCRF-CEM leukemia. Particulars: 10 µM unless noted.
For the next test, the system named is MOLT-4 leukemia. Particulars: 10 µM unless noted.
The next test concerns RPMI-8226 leukemia. Particulars: 10 µM unless noted.
For the next test, the system named is OVCAR-8 ovarian. Particulars: 10 µM unless noted.
The subject of another test is OVCAR-5 ovarian. Particulars: 10 µM unless noted.
In a further test the test system is OVCAR-4 ovarian. Particulars: 10 µM unless noted.
The test system of a further test is SK-OV-3 ovarian. Particulars: 10 µM unless noted.
Another test concerns IGROV1 ovarian. Particulars: 10 µM unless noted.
The test system of the next test is OVCAR-3 ovarian. Particulars: 10 µM unless noted.
A further test relates to HS 578T breast. Particulars: 10 µM unless noted.
For a further test, the system named is SR leukemia. Particulars: 10 µM unless noted.

The panel holds about 83,000 compounds, 20% with a hit somewhere; the sample as a whole holds those more often.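 Step 1: grow cells in 96-well plates. Step 2: add test compound at a single concentration. Step 3: incubate 48 h. Step 4: record percent growth.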 Unmarked numbers belong to inactive results. Activity calls are given as the source filed them. Rule for the calls: active = growth percent below 10; inactive = the rest.

In the case of `N#C[S-].[Au+].c1ccc(CN2[CH-]N(Cc3ccccc3)C(c3ccccc3)=C2c2ccccc2)cc1`, the growth in the test with SK-MEL-2 melanoma is -1.84% (active); in the test with EKVX NSCLC, 12.6%; in the test with SN12C renal, 6.67% (active); with UO-31 renal, 4.03% (active); in the test on TK-10 renal it was 17.6%; in the test with ACHN renal it was 2.08% (active). Also, the growth is -37.3% (active) in the test with A498 renal; -44.1% (active) in the test with HL-60(TB) leukemia; 1.1% (active) in the test on CCRF-CEM leukemia; 3.58% (active) in the test with MOLT-4 leukemia; -16.4% (active) in the test on RPMI-8226 leukemia; 12.1% in the test with OVCAR-8 ovarian. Besides, the growth in the test with OVCAR-5 ovarian was 36.8%; in the test on OVCAR-4 ovarian, 19.4%; in the test on SK-OV-3 ovarian it was -0.746% (active); with IGROV1 ovarian, 30.3%; in the test with OVCAR-3 ovarian, -6.54% (active); in the test with HS 578T breast it was 36.3%.
Consider `COC(=O)[C@@H](C)C[C@H](Cc1ccccc1)NC(=O)c1csc([C@@H](C[C@H](C(C)C)N(C)C(=O)[C@H](C)NC(=O)[C@H]2CCCCN2C)OC(C)=O)n1`, for which the growth in the test on SK-MEL-2 melanoma was 41.9%; in the test on EKVX NSCLC it was 53.6%; in the test with SN12C renal, 36%; in the test on UO-31 renal, 66.4%; with TK-10 renal it was 61.7%; in the test with ACHN renal it was 48.2%. Further, the growth in the test with A498 renal was 56.4%; with HL-60(TB) leukemia it was -19.6% (active); in the test on CCRF-CEM leukemia, 12.3%; in the test with MOLT-4 leukemia, 33.2%; in the test on SR leukemia it was 15.8%; in the test on RPMI-8226 leukemia, 15.7%. Also, the growth in the test on OVCAR-8 ovarian is 26.4%; in the test on OVCAR-5 ovarian, 63.7%; with OVCAR-4 ovarian it was 60.3%; in the test on SK-OV-3 ovarian, 47.2%; with IGROV1 ovarian, 47%; in the test with OVCAR-3 ovarian, -0.67% (active). In addition, the growth in the test with HS 578T breast is 6.45% (active).
As to `O=P(N1CC1)(N1CC1)N1CCc2ccccc21`, the growth with SK-MEL-2 melanoma is 121%; with EKVX NSCLC, 119%; with SN12C renal, 92.4%; in the test on UO-31 renal it was 92.2%; in the test on TK-10 renal it was 110%; in the test on ACHN renal, 108%. Further, the growth with A498 renal is 106%; in the test with CCRF-CEM leukemia, 104%; with OVCAR-8 ovarian, 103%; in the test on OVCAR-5 ovarian, 112%; in the test on OVCAR-4 ovarian, 115%; in the test on SK-OV-3 ovarian it was 111%. Also, the growth was 130% in the test on IGROV1 ovarian, 107% in the test on OVCAR-3 ovarian and 106% in the test with HS 578T breast.
As to `CCCCCCCC[n+]1ccc2ccccc2c1`, the growth in the test with SK-MEL-2 melanoma was 24.5%; with EKVX NSCLC, 75.3%; in the test with SN12C renal it was 48.3%; in the test on UO-31 renal it was 71%; in the test with TK-10 renal, 62.9%; in the test on ACHN renal, 94.8%. The growth in the test with A498 renal is 93.1%; in the test with CCRF-CEM leukemia, 43.3%; in the test on MOLT-4 leukemia, 58%; in the test with SR leukemia, 47.8%; in the test on RPMI-8226 leukemia, 13.8%; in the test with OVCAR-8 ovarian, 55.7%. Besides, the growth in the test with OVCAR-5 ovarian was 88.5%; with OVCAR-4 ovarian, 46.4%; with SK-OV-3 ovarian, 62.9%; in the test on IGROV1 ovarian, 64.1%; in the test with OVCAR-3 ovarian, 50.2%; in the test on HS 578T breast it was 76.1%.
For `Cc1ccc(C(=O)NCCCOc2ccc(N3C(N)=NC(N)=NC3(C)C)cc2Cl)cc1S(=O)(=O)F`, the growth in the test on SK-MEL-2 melanoma was 70.1%; in the test with EKVX NSCLC it was 79.3%; in the test with SN12C renal, 35.2%; in the test with UO-31 renal, 105%; in the test with TK-10 renal, 103%; in the test on ACHN renal it was 110%. Besides, the growth with A498 renal was 118%; in the test on HL-60(TB) leukemia, 30.2%; in the test on CCRF-CEM leukemia it was 55.1%; with MOLT-4 leukemia it was 119%; in the test on SR leukemia, 21.4%; in the test on OVCAR-8 ovarian it was 77.2%. For the same compound, the growth in the test with OVCAR-5 ovarian is 51.6%; in the test on OVCAR-4 ovarian it was 111%; in the test on SK-OV-3 ovarian, 101%; in the test on IGROV1 ovarian it was -28.2% (active); in the test with OVCAR-3 ovarian, 121%.
On to `CC(=O)O[C@H](C[C@H](C(C)C)N(C)C(=O)[C@@H](NC(=O)[C@H]1CCCCN1C)C(C)C)c1nc(C(=O)NC2CCC(C(=O)O)CC2)cs1` (stereo partly drawn), for which the growth was 37.4% in the test with SK-MEL-2 melanoma; 57.8% in the test on EKVX NSCLC; 13.4% in the test with SN12C renal; 76.4% in the test on UO-31 renal; 73.8% in the test with TK-10 renal; 86.8% in the test on ACHN renal. Moreover, the growth was 35.8% in the test on A498 renal; -22.2% (active) in the test on HL-60(TB) leukemia; 12.8% in the test on CCRF-CEM leukemia; 30.9% in the test on MOLT-4 leukemia; 22.3% in the test with SR leukemia; 23.8% in the test with RPMI-8226 leukemia. For the same compound, the growth is 59.9% in the test with OVCAR-8 ovarian; 85.7% with OVCAR-5 ovarian; 72% in the test with OVCAR-4 ovarian; 50.9% in the test on SK-OV-3 ovarian; 2.22% (active) with OVCAR-3 ovarian; 24.2% in the test with HS 578T breast.
Regarding `Fc1ccc2c(c1)c(-c1nc(-c3c[nH]c4ncccc34)cs1)cn2CCN1CCOCC1`, the growth was 67.4% in the test with SK-MEL-2 melanoma; 32.8% in the test with EKVX NSCLC; 65.8% in the test with SN12C renal; 25.5% with UO-31 renal; 64.1% in the test on TK-10 renal; 48.3% in the test on ACHN renal. Moreover, the growth was 74.1% in the test on A498 renal; 48.1% in the test on HL-60(TB) leukemia; 35.2% in the test on CCRF-CEM leukemia; 35.4% in the test on MOLT-4 leukemia; 39.7% in the test on SR leukemia; 29% in the test on RPMI-8226 leukemia. In addition, the growth in the test on OVCAR-8 ovarian is 33.5%; with OVCAR-5 ovarian, 89.8%; in the test on OVCAR-4 ovarian it was 44.7%; in the test with SK-OV-3 ovarian, 87.2%; in the test with IGROV1 ovarian, 21.5%; with OVCAR-3 ovarian, 59.5%. For the same compound, the growth in the test on HS 578T breast is 53.8%.
`CC1=C(CCCOC(=O)CN)C2=C(C)C3(CC3)[C@@](C)(O)C(=O)C2=C1`: the growth in the test on SK-MEL-2 melanoma was 102%; with EKVX NSCLC it was 95.8%; in the test with SN12C renal it was 81.3%; in the test on UO-31 renal, 73.3%; in the test with TK-10 renal, 102%; in the test on ACHN renal, 97.4%. The growth in the test with A498 renal was 94.7%; in the test with HL-60(TB) leukemia, 75.2%; with CCRF-CEM leukemia, 81.1%; in the test with MOLT-4 leukemia it was 84.5%; in the test on SR leukemia, 94.7%; in the test on RPMI-8226 leukemia, 88.8%. The growth in the test on OVCAR-8 ovarian is 73.8%; with OVCAR-5 ovarian, 114%; in the test on OVCAR-4 ovarian it was 85%; with SK-OV-3 ovarian, 51.3%; with IGROV1 ovarian it was 32.8%; in the test on OVCAR-3 ovarian, 101%. Further, in the test with HS 578T breast, the growth was 93.9%.
